# CBX7 inh: CBX7 inhibition, primary AlphaScreen | AlphaScreen His6-CBX7 / biotin-H3K27me3 peptide binding; active compounds read low | normalised signal (fraction of DMSO) (concentration not given with the values) | 66,000 compounds, 1.1% hits | AID 1224903; in the data active = normalised signal below about 0.5
# Target sequence (O95931 whole entry, looked up): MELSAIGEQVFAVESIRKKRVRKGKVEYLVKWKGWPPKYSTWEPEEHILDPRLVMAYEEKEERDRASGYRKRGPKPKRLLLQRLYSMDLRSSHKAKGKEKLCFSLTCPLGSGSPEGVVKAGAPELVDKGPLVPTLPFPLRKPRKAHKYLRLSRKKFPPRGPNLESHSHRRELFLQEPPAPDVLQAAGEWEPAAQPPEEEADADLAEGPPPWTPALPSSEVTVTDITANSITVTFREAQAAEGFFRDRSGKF
# A number is an active result; 0 = inactive; ! = not active in a repeat. The sample as a whole holds a higher share of hits than the screen did.
SMILES,CBX7 inh
COC(=O)c1c[nH]n2c(=O)c(Cc3cccc(Cl)c3)c(C)nc12,0
Cc1ccc2c(c1)Oc1cc([N+](=O)[O-])cc(Oc3ccc(Cl)cc3)c1C(=O)N2,0.2
Cc1ccc(Nc2c(-c3c(F)cccc3Cl)nc3cccc(C)n23)cc1,0
O=C(CN1C(=O)COc2ccc(S(=O)(=O)N3CCCC3)cc21)NC1CCCc2ccccc21 (configuration not stated),0
Cc1cc(N2CC(C)CC(C)C2)nc2ccc(NC(=O)CCC(=O)N3CCC4(CC3)OCCO4)cc12 (configuration not stated),0
Cc1ccc(CNC(=O)CCc2c(C)nc3c(-c4ccccc4)c(C)nn3c2C)cc1,0
Cc1ccc(NC(=O)Nc2ccc(Cc3ccncc3)cc2)cc1C,0
Cc1ccc2c(c1)c1c3n2CCN(CCC(N)=O)C3CCC1 (configuration not stated),0
CCCCN(CCCC)S(=O)(=O)c1ccc(C(=O)Nc2nnc(C)o2)cc1,0.0047
CCC(C)NC(=O)c1cc(-c2ccccc2OC)on1 (configuration not stated),0
O=C(NCc1ccccc1Cl)c1cc(Nc2ccccc2)nc2ccccc12,0
Cc1c(C(=O)NCc2ccccc2)oc2ccc(S(=O)(=O)N3CCC4(CC3)OCCO4)cc12,0
c1ccc(Cc2ccc(Oc3ncnc4sc5c(c34)CCCC5)cc2)cc1,0
CCN(CC)CCCNC(=O)c1cc2c(s1)CSC2,0
Cc1ccc([N+](=O)[O-])cc1-c1[nH]c(-c2ccccc2F)nc1-c1ccccc1,0.47
Oc1ccc(-c2[nH]c(-c3cccc(Cl)c3)nc2-c2ccccc2)cc1,0.412
CC(C)CC1Nc2ccc(C(=O)NCCCN3CCN(C)CC3)cc2NC1=O (configuration not stated),0
CCOc1ccc2nc(NC(=O)C3CCN(S(=O)(=O)c4c(C)n[nH]c4C)CC3)sc2c1,0
Cc1nc2sc(C(c3cccs3)N3CC(C)OC(C)C3)c(O)n2n1 (configuration not stated),0
CCOc1ccc(NC(=O)N(CCN2CCOCC2)Cc2ccc3c(c2)CCCN3CC)cc1,0
COCCN(CCOC)S(=O)(=O)c1ccc(C(=O)Nc2nnc(-c3ccccc3Cl)o2)cc1,0.27
CCC1CCCCN1S(=O)(=O)c1ccc(C(=O)Nc2nnc(-c3cccs3)o2)cc1 (configuration not stated),0
O=C(CSc1nnnn1-c1ccccc1)Nc1ncccn1,0.134
C=CCc1ccccc1OCC(O)CN1CCN(c2ccc(C)cc2)CC1 (configuration not stated),0.251
Nc1n[nH]c(CC(=O)N(Cc2ccccc2)C2(C(=O)Nc3ccccc3)CCCCC2)n1,0
SMILES,CBX7 inh
COc1ccc(-c2csc(Nc3ccc(C)c(Cl)c3)n2)cc1F,0.392!
O=C(Nc1ncn[nH]1)c1ccccc1O,0.169
Cc1ccccc1NC(=O)c1ccc(S(=O)(=O)N2CCCCC2)cc1,0
CCCN1CCCc2cc(CN(CCCOC)C(=O)Nc3ccc(C)c(C)c3)ccc21,0
CCc1ccc(NC(=O)N(Cc2ccc3c(c2)CCCN3CC)C2CCCC2)cc1,0.339
COc1cccc(NC(=O)c2cc3c(-c4ccc(OC)c(OC)c4)nn(C)c3s2)c1,0
Clc1ccc(OCc2nc(-c3ccccc3)no2)c(Cl)c1,0
COc1ccc2cc(CCNC(=O)c3ccccc3C)c(=O)[nH]c2c1,0
COc1ccc(-c2cc3nc(C)c(CCC(=O)Nc4ccc(Cl)c(C)c4)c(C)n3n2)c(OC)c1,0
N#Cc1nc(COc2ccc(F)cc2)oc1NCCc1ccccc1,0
COc1cc(-c2nc3sc4c(c3c(=O)[nH]2)CCCC4)ccc1OCc1ccc(Cl)c(Cl)c1,0
Cc1c(C)n(CC(O)CNC2CCCCC2)c2ccccc12 (configuration not stated),0
CCN1C(=O)c2ccccc2S(=O)c2ccc(C(=O)NCCN3CCCCC3C)cc21 (configuration not stated),0
CC1CCN(S(=O)(=O)c2ccc(C(=O)Nc3nnc(-c4cccs4)o3)cc2)CC1,0
O=C(Cn1ncc2c1-c1ccccc1OC2)N1CCN(c2ccc(F)cc2)CC1,0
CCn1cc(C(=O)N2CCCCC2)c(=O)c2ccc(C)nc21,0
CCOc1ccc(N2C(=O)c3cccnc3C2Nc2ccc(Br)c(C)c2)cc1 (configuration not stated),0.164
COc1ccc(-c2nc3sc4c(c3c(=O)[nH]2)CCCC4)cc1,0
Cc1ccc(Nc2nc(-c3ccc(-c4ccccc4)cc3)cs2)cc1Cl,0
CCN(C(=O)CCc1nc(-c2ccc(OC)cc2)no1)c1cc(Cl)ccc1OC,0
Cc1nc2ccc(S(=O)(=O)NC(C(=O)Nc3ccc4c(c3)OCCO4)C(C)C)cc2s1 (configuration not stated),0
c1ccc(-c2cnc(-c3ccncc3)o2)cc1,0
COCCCNC(=O)c1oc2ccc(S(=O)(=O)N3CCCC3)cc2c1C,0
CC(C)(C)c1ccc(C(=O)Nc2ncc(Cc3cc(Cl)ccc3Cl)s2)cc1,0
N#Cc1nc(COc2ccc(Br)cc2)oc1N1CCCCCC1,0.416
SMILES,CBX7 inh
COc1ccc(C2Sc3ccccc3NC3=C2C(=O)c2ccccc23)cc1OC (configuration not stated),0.4
COc1ccc(CNC(=O)c2ccc(CNS(=O)(=O)c3ccccc3)cc2)cc1,0
COc1ccc(CNC(=O)Cn2nc(Cc3ccncc3)c3ccccc3c2=O)cc1,0
O=C(Nc1nc2c(Cl)cccc2s1)c1ccc(S(=O)(=O)N2CCCC2)cc1,0
COC(=O)c1c[nH]n2c(NC3CCC(C)CC3)c(-c3cccc(F)c3)nc12 (configuration not stated),0.33
Cc1nc2ccc(S(=O)(=O)N(C)CC(=O)NCc3ccc(Cl)cc3)cc2s1,0
CCN(CC)S(=O)(=O)c1ccc2c(c1)N(CC(=O)Nc1nccs1)C(=O)CS2,0
CN(Cc1ccccc1)S(=O)(=O)c1ccc(C(=O)Nc2ccccc2-c2nc3ccccc3o2)cc1,0
CCCC(=O)NC(c1ccccc1OC)c1cc(Cl)c2cccnc2c1O (configuration not stated),0
Cc1csc2ncc(C(=O)Nc3cccc4ccccc34)c(=O)n12,0
Cc1cc(C)n(-c2nc3ccccc3nc2Nc2ccc(C(C)C)cc2)n1,0
COc1ccc(NC(=O)C(=O)NCCc2ccccc2)cc1OC,0
Cc1cc(C)c(Cc2c(C)nc3c(C(=O)N4CCC5(CC4)OCCO5)cnn3c2C)c(C)c1,0
CCN(CC)C(=O)c1ccccc1C(=O)c1ncc[nH]1,0
c1nc(Oc2ccc3c4c2CCCN4CCC3)c2c3c(sc2n1)CCCC3,0.268
COc1ccc(NC2c3ccccc3C(=O)N2Cc2ccccc2Cl)cc1OC (configuration not stated),0
COc1ccc(-c2nc(-c3ccccc3)c(-c3ccc(Sc4ccccc4)cc3)[nH]2)cc1OC,0
COc1ccccc1NC(=O)CSc1nccn1-c1cccc(Cl)c1,0
O=C(Nc1ccc(Oc2ccccc2)cc1)c1ccc(NC2=NC3CS(=O)(=O)CC3S2)cc1 (configuration not stated),0
CCN(CCCNC(=O)CCc1nc(-c2ccc(OC)cc2)no1)c1cccc(C)c1,0.42
COc1cc2c(=O)c(S(=O)(=O)c3ccccc3)cn(Cc3ccccc3C)c2cc1OC,0
CCN1CCN(c2oc(COc3ccc(Cl)cc3)nc2C#N)CC1,0
Cc1cc(=O)n2nc(N3CCC(C(=O)N4CC(C)CC(C)C4)CC3)sc2n1 (configuration not stated),0
Cc1ccccc1CN1C(=O)C(O)(CC(=O)c2ccc(Cl)cc2)c2ccccc21 (configuration not stated),0
CCCCN1CCCc2cc(CN(CCCN3CCOCC3)C(=O)Nc3ccc(C)c(C)c3)ccc21,0.22
